In PubChem BioAssay (NCATS):
Inconclusive results are not listed. Values without a mark were called inactive. Active and inactive are the calls of the source. Calls come from the whole dose curve; as a rule, active = well fitted curve in the direction sought with a large enough effect; inconclusive = small, poorly fitted or top-dose-only effect, or another doubt; inactive = no such curve, though single readings can be large; an effect the other way counts as inactive or inconclusive.

Tests used:
[1] = qHTS of pediatric cancer cell lines to identify multiple opportunities for drug repurposing: Primary screen for NB-EBc1 cells (AID 1347095); note: potency is the fitted concentration of half-maximal effect
Method in brief: (§1)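 Phenotypic viability qHTS, 48 h compound exposure, CellTiter-Glo luminescence read-out; multi-concentration dosing so that potency and efficacy derive directly from the primary screen's curves.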

[2] = qHTS of pediatric cancer cell lines to identify multiple opportunities for drug repurposing: Primary screen for Saos-2 cells (AID 1347097); note: nearly all actives have a fitted effect of over 40% in size; note: potency is the fitted concentration of half-maximal effect
Method in brief: as §1

[3] = qHTS of pediatric cancer cell lines to identify multiple opportunities for drug repurposing: Primary screen for SK-N-SH cells (AID 1347098); note: nearly all actives have a fitted effect of over 65% in size; note: potency is the fitted concentration of half-maximal effect
Method in brief: (§2)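 Cells (500-1,000/well) rested 5 h, then received compounds for 48 h; metabolically active cells were measured by CellTiter-Glo luminescence. Final concentrations spanned up to 46 µM (MIPE, 11-point) or 0.59 nM-46 µM (NPC, 8-point) in primary screens, 11-point in follow-ups.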

[4] = qHTS of pediatric cancer cell lines to identify multiple opportunities for drug repurposing: Primary screen for NB1643 cells (AID 1347099); note: nearly all actives have a fitted effect of over 50% in size; note: potency is the fitted concentration of half-maximal effect
Method in brief: as §1

[5] = qHTS of pediatric cancer cell lines to identify multiple opportunities for drug repurposing: Primary screen for LAN-5 cells (AID 1347100); note: potency is the fitted concentration of half-maximal effect
Method in brief: (§3)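 Viability after 48 h compound treatment at 37C, 500-1,000 cells/well, read as ATP luminescence with CellTiter-Glo. Primary screens used 11-point (MIPE, 0.78 nM-46 µM) or 8-point (NPC, 0.59 nM-46 µM) final concentrations; follow-up screens used 11-point dilutions.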

[6] = qHTS of pediatric cancer cell lines to identify multiple opportunities for drug repurposing: Primary screen for BT-12 cells (AID 1347101); note: nearly all actives have a fitted effect of over 25% in size; note: potency is the fitted concentration of half-maximal effect
Method in brief: as §2

[7] = qHTS of pediatric cancer cell lines to identify multiple opportunities for drug repurposing: Primary screen for Rh18 cells (AID 1347102); note: nearly all actives have a fitted effect of over 65% in size; note: potency is the fitted concentration of half-maximal effect
Method in brief: as §3

[8] = qHTS of pediatric cancer cell lines to identify multiple opportunities for drug repurposing: Primary screen for OHS-50 cells (AID 1347103); note: nearly all actives have a fitted effect of over 40% in size; note: potency is the fitted concentration of half-maximal effect
Method in brief: as §2

[9] = qHTS of pediatric cancer cell lines to identify multiple opportunities for drug repurposing: Primary screen for RD cells (AID 1347104); note: nearly all actives have a fitted effect of over 55% in size; note: potency is the fitted concentration of half-maximal effect
Method in brief: as §1

[10] = qHTS of pediatric cancer cell lines to identify multiple opportunities for drug repurposing: Primary screen for U-2 OS cells (AID 1347096); note: nearly all actives have a fitted effect of over 50% in size
Method in brief: as §3

Row | Structure (SMILES) | Potency [1] | Potency [2] | Potency [3] | Potency [4] | Potency [5] | Potency [6] | Potency [7] | Potency [8] | Potency [9] | Potency [10]
1 | C[C@H](NCc1ccc2c(c1)nc(NC(=O)c1ccc(-c3cn[nH]c3)s1)n2CCc1ccccc1)C(C)(C)C | 1870 nM (active) | 1180 nM (active) | 3040 nM (active) | 1180 nM (active) | 833 nM (active) | 2430 nM (active) | 2960 nM (active) | 1090 nM (active) | 3720 nM (active) | –
2 | NC[C@H]1O[C@H](O[C@H]2[C@@H](O)[C@@H](O[C@H]3O[C@H](CO)[C@@H](O)[C@H](N)[C@@H]3O)[C@H](N)C[C@@H]2N)[C@H](N)C[C@H]1O | inactive | inactive | inactive | inactive | inactive | inactive | inactive | inactive | inactive | –
3 | C=C1CCC2[C@](C)(CO)C(O)CC[C@]2(C)C1CC=C1C(=O)OCC1O (stereo partly specified) | inactive | – | – | inactive | inactive | inactive | inactive | inactive | inactive | inactive
4 | CC[C@@]1([C@@H]2O[C@@H]([C@H]3O[C@@](O)(CO)[C@H](C)C[C@H]3C)C[C@H]2C)CC[C@H]([C@]2(C)CC[C@]3(C[C@H](O)[C@@H](C)[C@@H]([C@@H](C)[C@@H](OC)[C@H](C)C(=O)O)O3)O2)O1 | 182 nM (active) | 6450 nM (active) | 10500 nM (active) | 457 nM (active) | 129 nM (active) | 106 nM (active) | inactive | 188 nM (active) | – | –
5 | CCc1c(O)cc(O)c(C(=O)c2ccc(OCCN3CCOCC3)c(OC)c2)c1CC(=O)N(CCOC)CCOC | 4180 nM (active) | – | 6810 nM (active) | – | 590 nM (active) | – | 1320 nM (active) | – | 526 nM (active) | inactive
6 | C[C@@H](Oc1ccc2[nH]nc(C=Cc3cnn(CCO)c3)c2c1)c1c(Cl)cncc1Cl | 93.5 nM (active) | – | – | – | 4180 nM (active) | 17200 nM (active) | 5900 nM (active) | 7690 nM (active) | 18700 nM (active) | inactive
7 | CC(=O)N1CCN(c2ccc(OCc3nn(C)c(C)c3-c3cccc4c(CCCOc5cccc6ccccc56)c(C(=O)O)n(Cc5cccnc5)c34)cc2)CC1 | 418 nM (active) | 3720 nM (active) | 3830 nM (active) | 209 nM (active) | 148 nM (active) | 2430 nM (active) | 590 nM (active) | 109 nM (active) | 1660 nM (active) | –
8 | CCC(C(=O)O)C1CCC(C)C(C(C)C(O)C(C)C(=O)C(CC)C2OC3(C=CC(O)[C@@]4(CC[C@](C)(C5CC[C@@](O)(CC)C(C)O5)O4)O3)C(C)CC2C)O1 (stereo partly specified) | 296 nM (active) | 9350 nM (active) | 12100 nM (active) | 1660 nM (active) | 1050 nM (active) | 385 nM (active) | 5900 nM (active) | 432 nM (active) | 4180 nM (active) | –
9 | CC(C)NC[C@@H](C(=O)N1CCN(c2ncnc3c2[C@H](C)C[C@H]3O)CC1)c1ccc(Cl)cc1 | 833 nM (active) | 6620 nM (active) | 12100 nM (active) | 3320 nM (active) | 2960 nM (active) | 24300 nM (active) | 5900 nM (active) | 193 nM (active) | 1180 nM (active) | –
10 | c1cncc(CN2CCC(n3ncc4c(N5CCOCC5)nc(-c5ccc6[nH]ccc6c5)nc43)CC2)c1 | 4690 nM (active) | – | – | 6620 nM (active) | 14800 nM (active) | 13700 nM (active) | 5900 nM (active) | 2170 nM (active) | 6620 nM (active) | inactive
11 | OCc1ccccc1O[C@@H]1O[C@H](CO)[C@H](O)[C@H](O)[C@H]1O | inactive | inactive | inactive | inactive | inactive | inactive | inactive | inactive | inactive | –
12 | COc1ccc([C@@H]2CNC(=O)C2)cc1OC1CCCC1 | inactive | – | 3040 nM (active) | – | inactive | – | – | inactive | 3320 nM (active) | inactive
13 | CC(C(C)N1CC(=O)NC(=O)C1)N1CC(=O)NC(=O)C1 (stereo unspecified) | 264 nM (active) | – | inactive | – | 743 nM (active) | inactive | inactive | – | inactive | inactive
14 | CN(C)CC(=O)N1CCC(c2ccc(NC(=O)c3ncc(C#N)[nH]3)c(C3=CCCCC3)c2)CC1 | 23500 nM (active) | 18700 nM (active) | 1210 nM (active) | 18700 nM (active) | 16600 nM (active) | 30600 nM (active) | 23500 nM (active) | 13700 nM (active) | 18700 nM (active) | –
15 | Cc1cnc(Nc2ccc(N3CCN(C)CC3)cc2)nc1Nc1cccc(S(=O)(=O)NC(C)(C)C)c1 | 1870 nM (active) | 4690 nM (active) | 3040 nM (active) | 3720 nM (active) | 743 nM (active) | 21700 nM (active) | 3320 nM (active) | 1090 nM (active) | 5260 nM (active) | –
16 | Cc1ccc([N+](=O)[O-])cc1S(=O)(=O)N(C)N=Cc1cnc2ccc(Br)cn12 | 935 nM (active) | 187 nM (active) | 10.8 nM (active) | 4.2 nM (active) | 8.3 nM (active) | 34.3 nM (active) | 148 nM (active) | 30.6 nM (active) | 74.3 nM (active) | –
